According to PubChem BioAssay (NCI):
The panel holds about 83,000 compounds, 20% with a hit somewhere; the sample as a whole holds those more often.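 Each cell line was grown in a 96-well plate and treated with one concentration of compound for 48 hours. Values below 10 were considered active.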 Unmarked numbers belong to inactive results. Activity calls are given as the source filed them.

Legend:
Assay in all cases: NCI-60 one-dose screen, 48 h (100 = growth as untreated, 0 = no growth, -100 = all killed)
Settings in all cases: 10 µM unless noted
HCT-15 colon = tested on: HCT-15 colon
HT29 colon = tested on: HT29 colon
SNB-75 CNS = tested on: SNB-75 CNS
SNB-19 CNS = tested on: SNB-19 CNS
U251 CNS = tested on: U251 CNS
PC-3 prostate = tested on: PC-3 prostate
UACC-62 melanoma = tested on: UACC-62 melanoma
LOX IMVI melanoma = tested on: LOX IMVI melanoma
SK-MEL-28 melanoma = tested on: SK-MEL-28 melanoma

| SMILES | growth (HCT-15 colon) | growth (HT29 colon) | growth (SNB-75 CNS) | growth (SNB-19 CNS) | growth (U251 CNS) | growth (PC-3 prostate) | growth (UACC-62 melanoma) | growth (LOX IMVI melanoma) | growth (SK-MEL-28 melanoma) |
| --- | --- | --- | --- | --- | --- | --- | --- | --- | --- |
| C/C=C(/C)C(=O)O[C@@H]1CC(C)(C)CC2C34OC(=O)[C@@]21CC[C@@]3(C)[C@]1(C)CCC2C(C)(C)C(=O)CC[C@]2(C)C1C[C@@H]4O (stereo partly specified) | 38.4% | 65.1% | 64.1% | 78.6% | 46.9% | 25.4% | 55.3% | 33.5% | 75.8% |
| Cc1cc2nc(C(Cl)Cl)nc(-c3ccccc3)n2n1 | 41.2% | 12.6% | -4.36% (active) | 62.7% | 36% | 65.1% | 88.9% | 75.1% | 85.1% |
| COc1ccc(/C=N/NC(=O)Cn2nnc3ccccc32)cc1 | 104% | 105% | 90.6% | 101% | 102% | 95.9% | 84.6% | 106% | 102% |
| CCN1C(=O)N(CC)C2C1NC(=S)N2/N=C/C=C/c1cccs1 (stereo unspecified) | 15.5% | 5.58% (active) | 1.94% (active) | 27% | 18.4% | 35.2% | 24.5% | 26.7% | – |
| CC1(C)CC[C@]2(CO)CC[C@]3(C)[C@H](CC[C@@H]4[C@@]5(C)CC[C@H](O)C(C)(C)[C@@H]5CC[C@]43C)[C@H]2[C@H]1O | 93.4% | 56.3% | -33.7% (active) | 96.1% | 62.3% | 68.2% | 90.6% | 76.2% | 91.2% |
| C#Cc1cccc(Nc2ncnc3ccc(-c4cnc(Cl)c(NS(C)(=O)=O)c4)cc23)c1 | -32.2% (active) | -21.1% (active) | -21.8% (active) | -24.3% (active) | -61.6% (active) | -7.01% (active) | – | -53.4% (active) | -12.1% (active) |
| N#C/C(Sc1nc2sc3c(c2c(=O)n1Cc1ccccc1)CCCC3)=C1/SC=C(c2ccc(Cl)cc2)N1c1ccccc1 | 117% | 98.7% | 71.2% | 82.3% | 72.8% | 84.2% | 90.3% | 82.1% | 109% |
| COc1ccc(-c2nc(SCCC(C)C)nc(N/N=C(/C)c3ccc(N)cc3)c2C#N)cc1 | 97.6% | 104% | 81.4% | 81.6% | 90.3% | 96.5% | 87.5% | 91.6% | 121% |
| CCOC(=O)CC1CSC(N/N=C/c2ccc(O)cc2)=N1 (stereo unspecified) | 100% | 106% | 93.4% | 106% | 98.9% | 89.5% | 102% | 99% | 107% |
| C#Cc1cccc(Nc2nc(Cl)nc3cc(NC(=O)CCl)ccc23)c1 | -77.7% (active) | -37.8% (active) | -97.5% (active) | -77.1% (active) | -81.8% (active) | -85.6% (active) | -80.5% (active) | – | -94.4% (active) |
| O=C(Nc1ccccc1CNc1nc(Nc2ccc(OCCN3CCCC3)cc2)ncc1Cl)NC1CCCCC1 | 60.7% | 9.11% (active) | 96.5% | 91.6% | 70.4% | 84% | 97.3% | 84.7% | 79.8% |
